Assay results as given in PubChem BioAssay (NCI).
This is part of a sample that, as a whole, favours compounds with a hit. Of some 83,000 tested, about 20% had one in any assay.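 Cells were grown in 96-well plates and exposed to the test compound at a single concentration for 48 hours; results are reported as percent growth, with values below 10 considered active.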

Tests used:
Assay in all cases: NCI-60 one-dose screen, 48 h (100 = growth as untreated, 0 = no growth, -100 = all killed)
Details in all cases: 10 µM unless noted
[1] = test system: NCI-H23 lung
[2] = test system: NCI-H226 lung
[3] = test system: NCI-H322M lung
[4] = test system: HOP-62 NSCLC
[5] = test system: NCI-H460 lung
[6] = test system: HOP-92 NSCLC
[7] = test system: NCI-H522 lung
[8] = test system: A549/ATCC NSCLC
[9] = test system: 786-0 renal
[10] = test system: COLO 205 colon
[11] = test system: DU-145 prostate
[12] = test system: K-562 leukemia
[13] = test system: MALME-3M melanoma
[14] = test system: MDA-MB-231 breast
[15] = test system: RXF 393 renal
[16] = test system: SF-268 CNS
[17] = test system: SF-295 CNS
[18] = test system: SF-539 CNS
[19] = test system: UACC-257 melanoma
[20] = test system: M14 melanoma

Measured: growth

COC(=O)c1ccc([N+](=O)[O-])c(C)c1
inactive: [1] 107% | [2] 102% | [3] 93.2% | [4] 98.5% | [5] 105% | [6] 90.4% | [7] 107% | [8] 107% | [9] 103% | [10] 111% | [11] 113% | [12] 134% | [13] 96.9% | [14] 117% | [15] 105% | [16] 105% | [17] 109% | [18] 96.2% | [19] 101%

COc1cc(C(=O)O)c(O)c(C(C)(C)C)c1
inactive: [1] 102% | [2] 102% | [3] 107% | [4] 104% | [5] 105% | [6] 88.2% | [7] 106% | [8] 102% | [9] 101% | [10] 107% | [11] 106% | [12] 101% | [13] 102% | [14] 103% | [15] 117% | [16] 105% | [17] 102% | [18] 102% | [19] 97.9%

Cc1ccc(C)c(CCO)c1
inactive: [1] 117% | [2] 91.8% | [3] 108% | [4] 92.4% | [5] 105% | [6] 68.3% | [7] 97.8% | [8] 92.6% | [9] 97.2% | [10] 105% | [11] 93% | [12] 116% | [13] 106% | [14] 92.6% | [15] 103% | [16] 96.1% | [17] 102% | [18] 97.2% | [19] 94.8%

Cn1c(=O)c2[nH]c(CCCCC(=O)O)nc2n(C)c1=O
inactive: [1] 114% | [2] 118% | [3] 101% | [4] 108% | [5] 116% | [6] 88.9% | [7] 96.2% | [8] 103% | [9] 114% | [10] 103% | [11] 110% | [12] 109% | [13] 115% | [14] 110% | [15] 127% | [16] 99.2% | [17] 123% | [18] 106% | [19] 103% | [20] 111%

Cc1cc(=O)n(Nc2ccccc2)c(O)c1C#N
inactive: [1] 97.4% | [2] 94% | [3] 92.4% | [4] 86% | [5] 105% | [6] 102% | [7] 100% | [8] 106% | [9] 101% | [10] 104% | [11] 109% | [12] 92.5% | [13] 105% | [14] 103% | [15] 124% | [16] 102% | [17] 101% | [18] 104% | [19] 116%

O=C(Nc1ccccc1)c1ccco1
inactive: [1] 96.2% | [2] 99.1% | [3] 101% | [4] 101% | [5] 108% | [6] 98.8% | [7] 100% | [8] 97.9% | [9] 92.8% | [10] 115% | [11] 112% | [12] 93.7% | [13] 92.9% | [14] 112% | [15] 123% | [16] 117% | [17] 103% | [18] 102% | [19] 107% | [20] 97%

O=C(O)c1cccc(-n2ncc(Cl)c(Cl)c2=O)c1
inactive: [1] 107% | [2] 101% | [3] 117% | [4] 100% | [5] 101% | [6] 112% | [7] 36% | [8] 102% | [9] 109% | [10] 117% | [11] 114% | [12] 109% | [13] 106% | [14] 103% | [15] 118% | [16] 108% | [17] 102% | [18] 101% | [19] 89.2% | [20] 101%

Cc1cc2nc(C)c(C)nc2cc1C
inactive: [1] 93.7% | [2] 84% | [3] 118% | [4] 92.5% | [5] 101% | [6] 63.8% | [7] 95.6% | [8] 101% | [9] 103% | [10] 98.7% | [11] 115% | [12] 119% | [13] 109% | [14] 101% | [15] 109% | [16] 109% | [17] 89% | [18] 104% | [19] 97.8% | [20] 108%
